In PubChem BioAssay:
Calls of active or inactive are those of the source.

Legend:
[1] = tested on: Plasmodium falciparum Sir2 (PF13_0152, Sir2A); test: Plasmodium falciparum Sir2A binding compounds – biochemical, small-molecule microarray, 635 nm fluorescence, primary screen (AID 1098); conditions: fluorescence 635 nm, higher = more signal;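 further: score merges spot fluorescence intensity with its signal-to-noise ratio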
[2] = probe aDKK1 binding to arrayed compounds – biochemical, biotinylated probe, 635/667 nm fluorescence, primary screen (AID 1099); conditions: small-molecule microarray, higher = more signal;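 further: score merges 667nm spot fluorescence with signal to noise across triplicate slides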
[3] = probe aCHRDL2 binding to arrayed compounds – biochemical, biotinylated probe, 635/667 nm fluorescence, primary screen (AID 1100); conditions: small-molecule microarray, higher = more signal
[4] = change in splice reporter luminescence, either direction, cell-based, HEK293, spliceosome inhibition project, primary screen (AID 1101); conditions: HEK293 splicing luciferase reporter, 24 h, higher = more signal, called active from +8 up or from −8 down;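 further: HEK293 cells carrying a splicing-competent luciferase reporter gene; test concentration not given here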
[5] = target: Fibroblast growth factor 10 (Homo sapiens) (UniProt O15520); test: compounds binding fibroblast growth factor 10 – biochemical, small-molecule microarray, 635 nm fluorescence, primary screen (AID 1102); conditions: FGF10 binding, fluorescence 635 nm, higher = more signal
Chain of Fibroblast growth factor 10 (Homo sapiens) (O15520 whole entry, looked up): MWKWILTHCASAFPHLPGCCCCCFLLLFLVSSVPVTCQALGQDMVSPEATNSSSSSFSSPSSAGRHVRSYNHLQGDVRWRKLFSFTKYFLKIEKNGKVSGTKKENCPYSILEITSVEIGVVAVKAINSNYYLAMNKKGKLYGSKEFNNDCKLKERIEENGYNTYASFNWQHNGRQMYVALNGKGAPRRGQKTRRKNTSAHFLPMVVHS

[6] = tested on: glycogen synthase kinase-3 (GSK3A per assay name; protocol says GSK3B); test: compounds binding glycogen synthase kinase-3 – biochemical, small-molecule microarray, 635 nm fluorescence, GSK3A, primary screen (AID 1103); conditions: fluorescence 635 nm, higher = more signal; further: the record names both GSK3A and GSK3B
[7] = target: Epidermal growth factor receptor (Homo sapiens) (UniProt P00533); test: compounds binding epidermal growth factor receptor – biochemical, small-molecule microarray, 635 nm fluorescence, primary screen (AID 1104); conditions: EGFR binding, higher = more signal;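 further: score merges 667 nm emission intensity with spot signal to noise over triplicate slides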
Chain of Epidermal growth factor receptor (Homo sapiens) (P00533 whole entry, looked up): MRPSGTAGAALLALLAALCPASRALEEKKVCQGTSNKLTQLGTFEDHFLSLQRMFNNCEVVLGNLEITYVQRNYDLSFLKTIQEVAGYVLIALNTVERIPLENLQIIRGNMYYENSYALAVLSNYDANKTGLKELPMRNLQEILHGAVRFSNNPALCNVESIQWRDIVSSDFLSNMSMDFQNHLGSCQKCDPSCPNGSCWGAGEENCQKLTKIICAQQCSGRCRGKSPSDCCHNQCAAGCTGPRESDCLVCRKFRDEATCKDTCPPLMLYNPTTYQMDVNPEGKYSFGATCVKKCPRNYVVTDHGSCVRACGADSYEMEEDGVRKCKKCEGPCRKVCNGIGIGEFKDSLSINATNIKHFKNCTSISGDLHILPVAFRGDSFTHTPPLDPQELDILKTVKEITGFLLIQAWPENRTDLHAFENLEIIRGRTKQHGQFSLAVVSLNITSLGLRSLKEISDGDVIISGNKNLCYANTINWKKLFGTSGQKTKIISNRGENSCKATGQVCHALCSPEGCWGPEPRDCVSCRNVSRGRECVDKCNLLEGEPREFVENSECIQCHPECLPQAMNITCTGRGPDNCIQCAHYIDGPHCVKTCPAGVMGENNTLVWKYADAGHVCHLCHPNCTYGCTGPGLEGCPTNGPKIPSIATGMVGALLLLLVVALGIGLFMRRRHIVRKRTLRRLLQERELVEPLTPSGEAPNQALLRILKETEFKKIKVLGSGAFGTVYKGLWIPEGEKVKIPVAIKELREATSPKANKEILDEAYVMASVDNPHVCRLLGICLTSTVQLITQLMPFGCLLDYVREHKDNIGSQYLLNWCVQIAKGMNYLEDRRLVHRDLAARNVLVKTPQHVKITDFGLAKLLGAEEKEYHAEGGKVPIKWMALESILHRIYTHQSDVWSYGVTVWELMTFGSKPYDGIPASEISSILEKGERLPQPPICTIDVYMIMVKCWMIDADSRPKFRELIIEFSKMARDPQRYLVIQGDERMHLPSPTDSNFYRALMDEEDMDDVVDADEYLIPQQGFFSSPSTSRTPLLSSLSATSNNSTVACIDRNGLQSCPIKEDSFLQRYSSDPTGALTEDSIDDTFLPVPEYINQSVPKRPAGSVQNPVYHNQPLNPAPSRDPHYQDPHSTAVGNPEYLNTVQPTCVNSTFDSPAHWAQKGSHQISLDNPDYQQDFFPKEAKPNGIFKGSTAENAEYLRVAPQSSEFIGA

[8] = target: Follistatin-related protein 3 (Homo sapiens) (UniProt O95633); test: compounds binding follistatin-related protein 3 – biochemical, small-molecule microarray, 635 nm fluorescence, primary screen (AID 1105); conditions: FSTL3 binding, higher = more signal;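 further: score merges emission near 667 nm and signal to noise per printed spot across three slides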
Chain of Follistatin-related protein 3 (Homo sapiens) (O95633 whole entry, looked up): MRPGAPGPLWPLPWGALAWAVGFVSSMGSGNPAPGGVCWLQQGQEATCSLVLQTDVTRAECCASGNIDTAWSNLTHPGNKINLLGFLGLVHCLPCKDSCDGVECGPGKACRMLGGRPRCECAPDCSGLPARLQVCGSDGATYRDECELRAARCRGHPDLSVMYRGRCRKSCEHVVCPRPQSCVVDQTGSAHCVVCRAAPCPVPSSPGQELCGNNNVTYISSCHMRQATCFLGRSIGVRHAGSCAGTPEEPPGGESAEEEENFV

[9] = target: Dickkopf-related protein 1 (Homo sapiens) (UniProt O94907); test: small molecules binding DKK1 protein – biochemical, small-molecule microarray, 635 nm fluorescence scan, primary screen (AID 1106); conditions: higher = more signal;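 further: score merges emission near 667 nm with signal to noise over three replicate slides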
Chain of Dickkopf-related protein 1 (Homo sapiens) (O94907 whole entry, looked up): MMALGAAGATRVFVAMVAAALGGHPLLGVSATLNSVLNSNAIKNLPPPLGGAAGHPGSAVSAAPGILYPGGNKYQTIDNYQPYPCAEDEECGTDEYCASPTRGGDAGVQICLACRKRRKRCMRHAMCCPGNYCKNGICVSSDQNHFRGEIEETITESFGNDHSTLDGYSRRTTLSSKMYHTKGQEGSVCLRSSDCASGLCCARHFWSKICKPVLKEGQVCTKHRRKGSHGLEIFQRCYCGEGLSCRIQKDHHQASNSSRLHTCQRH

[10] = tested on: Inhibin beta A chain (activin A); test: small molecules binding activin A – biochemical, small-molecule microarray, 635 nm fluorescence scan, primary screen (AID 1107); conditions: INHBA, higher = more signal;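 further: mouse activin A protein probed at 4.33 µg/mL on printed slides; score merges bound-protein fluorescence near 667 nm with spot signal-to-noise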
[11] = tested on: Human papillomavirus type 1a protein E7 (residues 44-93); test: small molecules binding HPV E7 44-93 – biochemical, small-molecule microarray, residues 44-93, 635 nm fluorescence, primary screen (AID 1108); conditions: fluorescence 635 nm, higher = more signal;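 further: E7 fragment applied at 1 µg/mL in TBST for 1 h at 4 C; score combines spot fluorescence with its signal to noise ratio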
[12] = hepatitis C replication reporter changes, two-sided – Huh7 cells, luciferase reporter, HCV replication inhibitor project, primary screen (AID 1109); conditions: Huh7 HCV replicon luciferase reporter, 48 h; higher = more signal;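 further: huh7 hepatoma cells harbouring a luciferase neomycin HCV replicon reporter; luciferase luminescence as measure of HCV replicon replication; test concentration not given here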
[13] = target: Left-right determination factor 2 (Homo sapiens) (UniProt O00292); test: small molecules binding LEFTY2 protein – biochemical, small-molecule microarray, 635 nm fluorescence scan, primary screen (AID 1110); conditions: higher = more signal
Chain of Left-right determination factor 2 (Homo sapiens) (O00292 whole entry, looked up): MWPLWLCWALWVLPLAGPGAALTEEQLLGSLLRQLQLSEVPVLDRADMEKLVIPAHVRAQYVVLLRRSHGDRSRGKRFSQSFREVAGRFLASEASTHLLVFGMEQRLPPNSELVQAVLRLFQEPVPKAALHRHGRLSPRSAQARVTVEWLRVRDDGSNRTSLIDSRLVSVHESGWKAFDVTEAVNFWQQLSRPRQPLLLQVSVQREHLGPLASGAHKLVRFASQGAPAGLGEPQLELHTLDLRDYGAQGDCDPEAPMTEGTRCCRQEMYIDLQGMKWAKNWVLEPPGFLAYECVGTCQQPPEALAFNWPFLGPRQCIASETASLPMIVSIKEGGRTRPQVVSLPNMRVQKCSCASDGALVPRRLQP

[14] = target: Calmodulin-1 (Homo sapiens) (UniProt P0DP23); test: small molecules binding calmodulin-1 with EGTA – biochemical, small-molecule microarray, Cy5-labelled CALM1, profiling panel (AID 1111); conditions: Cy5-CALM1 binding fluorescence, higher = more signal;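 further: labelled calmodulin applied in Tris saline Tween buffer holding calcium plus EGTA and DTT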
[15] = target: Calmodulin-1 (Homo sapiens) (UniProt P0DP23); test: small molecules binding Ca-loaded calmodulin-1 – biochemical, small-molecule microarray, Cy5-labelled CALM1, plus calcium, artefact control for SMM control-protein annotation, profiling panel (AID 1112); conditions: Cy5-CALM1 binding fluorescence, higher = more signal;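 further: score merges spot fluorescence with signal to noise from triplicate slides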
[16] = probe aWnt5a binding to arrayed compounds – biochemical, biotinylated probe, 635/667 nm fluorescence, primary screen (AID 1113); conditions: small-molecule microarray, higher = more signal;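 further: score merges 667 nm fluorescence intensity with signal-to-noise per printed feature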
[17] = probe aShh binding to arrayed compounds – biochemical, biotinylated probe, 635/667 nm fluorescence, primary screen (AID 1114); conditions: small-molecule microarray, higher = more signal;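 further: probe is biotin-labelled aShh protein from a stem cell growth factor screen; measures binding of labelled protein to compounds printed on the slide; score merges feature fluorescence at 667 nm with signal-to-noise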
[18] = probe aNog binding to arrayed compounds – biochemical, biotinylated probe, 635/667 nm fluorescence, primary screen (AID 1115); conditions: small-molecule microarray, higher = more signal;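 further: probe is biotinylated aNog protein used at 0.15 µg/mL for 1 h at 4 C; z-score combines 667 nm fluorescence of each spot with its signal to noise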
[19] = target: Torsin-1A-interacting protein 1 (Homo sapiens) (UniProt Q5JTV8); test: compound microarray binding of lysate hLAP1 – cell lysate, small-molecule microarray, COS7 lysate, 635/667 nm fluorescence, primary screen (AID 1116); conditions: 635 nm fluorescence, higher = more signal
Chain of Torsin-1A-interacting protein 1 (Homo sapiens) (Q5JTV8 whole entry, looked up): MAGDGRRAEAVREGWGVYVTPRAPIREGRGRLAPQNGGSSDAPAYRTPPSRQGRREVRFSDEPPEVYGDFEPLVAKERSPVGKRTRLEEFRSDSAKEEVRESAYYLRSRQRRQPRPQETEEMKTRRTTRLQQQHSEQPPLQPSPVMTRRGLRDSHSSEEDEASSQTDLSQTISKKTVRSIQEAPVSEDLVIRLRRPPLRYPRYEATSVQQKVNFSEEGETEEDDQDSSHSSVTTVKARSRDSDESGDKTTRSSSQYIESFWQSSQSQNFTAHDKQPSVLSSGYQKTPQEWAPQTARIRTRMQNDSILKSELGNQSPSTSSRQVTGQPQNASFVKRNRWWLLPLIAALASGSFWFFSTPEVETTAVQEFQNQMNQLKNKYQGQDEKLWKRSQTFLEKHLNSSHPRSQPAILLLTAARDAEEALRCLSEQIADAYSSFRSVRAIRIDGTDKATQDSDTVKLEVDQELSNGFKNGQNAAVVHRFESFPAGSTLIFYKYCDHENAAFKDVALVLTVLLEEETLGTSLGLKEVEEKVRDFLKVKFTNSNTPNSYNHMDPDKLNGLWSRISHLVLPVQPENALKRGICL

[20] = target: Alpha-bungarotoxin (Bungarus multicinctus) (UniProt P60615); test: compounds binding labelled alpha-BTX control protein – biochemical, small-molecule microarray, Alexa647 label, 635/667 nm fluorescence, artefact control for SMM control protein annotation, profiling panel (AID 1117); conditions: alpha-BTX-A647 binding fluorescence, higher = more signal
Chain of Alpha-bungarotoxin (Bungarus multicinctus) (P60615 whole entry, looked up): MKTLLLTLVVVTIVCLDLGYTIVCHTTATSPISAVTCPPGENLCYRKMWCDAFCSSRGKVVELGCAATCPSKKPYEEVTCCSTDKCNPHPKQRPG

Compound | composite z-score [1] | composite z-score [2] | composite z-score [3] | z-score [4] | composite z-score [5] | composite z-score [6] | composite z-score [7] | composite z-score [8] | composite z-score [9] | composite z-score [10] | composite z-score [11] | z-score [12] | composite z-score [13] | composite z-score [14] | composite z-score [15] | composite z-score [16] | composite z-score [17] | composite z-score [18] | composite z-score [19] | composite z-score [20]
O=C(NCC(O)CO)C1N=C(c2ccc(OCCCO)cc2)N(c2ccccc2)O1 (stereo not given) | -0.144 | -0.12 | -0.104 | -1.13 (inactive) | 0.897 | 0.65 | 0.195 | 0.799 | 0.433 | -0.899 | 1.08 | -0.95 | 0.48 | 0.0138 | -0.332 | -0.103 | -0.232 | -0.243 | 1.35 | 0.282
O=C1C=C(c2ccccc2)C(=O)C2=C1CC([C@H]1Oc3ccccc3S(=O)(=O)N3CCC[C@@H]13)=CC2 | -0.365 | -0.191 | -0.569 | -2.32 (inactive) | 0.0925 | -0.009 | 0.0548 | -0.365 | 0.155 | 0.718 | 0.529 | -3.98 | 0.0208 | 0.042 | -0.207 | -0.124 | -0.304 | -0.172 | 0.0279 | 0.0221
COc1ccc([Si](C)(C)[C@H]2[C@H](CC(=O)N3Cc4ccccc4C[C@H]3CO)O[C@@]3(C(=O)N(C)c4ccccc43)[C@@H]2C)cc1 | 1.52 | -0.127 | -0.431 | -2.06 (inactive) | 0.891 | 1.29 | 1.01 | 1.4 | 1.53 | 1.58 | 1.42 | -4.34 | 0.77 | 0.125 | -1.29 | -0.124 | -0.0146 | -0.299 | 0.712 | 2.48
CC(C)C[C@@H]1NC(=O)[C@@H]2C[C@H](C(=O)NCCCCCCNC(=O)CS)[C@H](c3cccc(OCCO)c3)N2C1=O | 1.65 | -0.0594 | 0.237 | -0.356 (inactive) | 1.31 | 1.29 | 0.876 | 1.52 | 1.4 | 0.626 | 1.47 | -0.319 | 0.622 | 1.03 | 0.264 | 0.0375 | 0.0611 | -0.0172 | 1.06 | 2.02
CC(C)NC(=O)[C@@H]1c2ccccc2C(=O)N(Cc2ccccc2C(F)(F)F)[C@H]1c1ccc(CO)cc1 | 1.68 | 1.35 | 0.218 | 0.438 (inactive) | 0.697 | -0.295 | -0.08 | 0.147 | -0.393 | -0.349 | 0.464 | -0.692 | -1.27 | -0.588 | -0.721 | 0.4 | 0.0649 | -1.04 | 0.0048 | -0.198
O=C1[C@H]2C=C(I)[C@H](C[C@@H]2OCCCCCCO)[C@@]12CO2 | 0.525 | -0.261 | 0.191 | 0.0312 (inactive) | 0.281 | -0.454 | 0.677 | 1.39 | 1.15 | 1.43 | -1.14 | -2.67 | 0.687 | -1.08 | -1 | -0.152 | -0.0362 | -0.422 | -0.144 | 0.621
COC(=O)[C@H](Cc1ccc(O)cc1)N[C@@H](/C=C/C1CC1)[C@H](O)Cc1ccccc1 | -0.61 | -0.29 | -0.33 | 1.29 (inactive) | 0.357 | -0.444 | -0.074 | -0.119 | 0.14 | -0.322 | -0.367 | -1.06 | -0.0158 | -0.851 | -0.929 | -0.15 | -0.214 | -0.321 | 0.108 | -0.22
C=CC[C@@]12N=C(c3ccc(OCCCO)cc3)O[C@@H]1c1ccccc1N(CCC)C2=O | 1.58 | 0.257 | 0.952 | -0.457 (inactive) | 0.85 | 1.25 | 0.153 | 1.15 | -0.0879 | 1.19 | 1.35 | -2.18 | 0.271 | 0.106 | -0.242 | -0.0485 | 0.337 | 0.164 | 1.2 | 1.77
COCCOC(=O)N1C(=O)[C@@]2(c3ccccc31)[C@H](C(=O)N1CCN(c3ncccn3)CC1)[C@H]1C(=O)O[C@H](c3ccccc3)[C@H](c3ccccc3)N1[C@@H]2c1ccccc1OCCO | 1.33 | -0.0994 | -0.41 | -1.05 (inactive) | 1.17 | 1.31 | 0.575 | 1.15 | 0.778 | 0.888 | 1.35 | -1.79 | 0.687 | 0.902 | 0.369 | -0.0462 | 0.704 | 0.26 | 0.405 | 0.749
COC(=O)C(CC#Cc1ccc2c(c1)[C@]1(C(=O)N2)[C@H](c2ccc(OCCO)cc2)N2[C@H](c3ccccc3)[C@H](c3ccccc3)OC(=O)[C@H]2[C@@H]1C(=O)N1CCCCCCC1)C(=O)OC | 1.8 | 2.65 | 1.3 | 0.191 (inactive) | 1.18 | 1.37 | 1.64 | 1.63 | 2.14 | 1.64 | 1.32 | -0.851 | 1.62 | 2.73 | 1.29 | 1.25 | 2.81 | 2.33 | 4.91 | 2.62
COCCOC(=O)N1C(=O)[C@@]2(c3cc(C#CCCO)ccc31)[C@H](C(N)=O)[C@H]1C(=O)O[C@H](c3ccccc3)[C@H](c3ccccc3)N1[C@@H]2c1ccccc1OCCO | 1.59 | 0.7 | 0.694 | -0.871 (inactive) | 0.738 | 1.3 | 0.375 | 0.911 | 0.403 | 0.042 | 0.99 | -2.12 | 0.432 | 1.03 | 0.114 | -0.0445 | -0.0165 | 0.135 | 1.08 | 2.08
